Screening results: PubChem, The Scripps Research Institute Molecular Screening Center
COUP-TFII inh – NR2F2 transcriptional activity inhibitors, primary screen, cell-based, luciferase reporter, HEK293T, luminescence; HEK293T NGFI-A luciferase reporter; inhibition, % at 8.6 µM; actives 0.7% (n = 370,000); AID 686940, 2013;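 active = inhibition above a per-plate cutoff, mean inhibition of test wells between control levels plus 3 SD, cut at about 38% in these data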;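 also: cells cotransfected with COUP-TFII expression vector driving the NGFI-A reporter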
SRC1 inh – SRC1 coactivator transcriptional activity inhibitors, primary screen, cell-based, luminescence. Nuclear receptor coactivator 1 (Homo sapiens), Q15788. HEK293 GAL4-SRC1 luciferase reporter. inhibition, % at 3.6 µM. actives 0.12% (n = 360,000). AID 588354, 2011;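 active = inhibition above the campaign mean plus 3 SD, with each screening campaign given its own cutoff, cut at about 60% in these data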
SRC2 inh – inhibition of GAL4-SRC2 driven luciferase reporter, primary screen, SRC2 inhibitor project, cell-based, luminescence | inhibition, % at 9 µM | HEK293 GAL4-SRC2 luciferase reporter | Nuclear receptor coactivator 2 (Homo sapiens), Q15596 | AID 651957, 2012 | actives 0.17% (n = 370,000);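 active = inhibition above the mean inhibition of all tested compounds plus 3 SD, set per campaign, cut at about 52% in these data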
LRH-1 inv ag – LRH-1 (NR5A2) inverse agonists, primary screen, cell-based, luminescence, HEK293T, StAR-luciferase reporter; actives 0.13% (n = 360,000); LRH-1 transfected, 24 h; Nuclear receptor subfamily 5 group A member 2 (Homo sapiens), O00482; inhibition, % at 3.6 µM;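 active = inhibition above the mean inhibition of all tested compounds plus 3 SD, cut at about 73% in these data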
Target sequence (O00482 whole entry, looked up): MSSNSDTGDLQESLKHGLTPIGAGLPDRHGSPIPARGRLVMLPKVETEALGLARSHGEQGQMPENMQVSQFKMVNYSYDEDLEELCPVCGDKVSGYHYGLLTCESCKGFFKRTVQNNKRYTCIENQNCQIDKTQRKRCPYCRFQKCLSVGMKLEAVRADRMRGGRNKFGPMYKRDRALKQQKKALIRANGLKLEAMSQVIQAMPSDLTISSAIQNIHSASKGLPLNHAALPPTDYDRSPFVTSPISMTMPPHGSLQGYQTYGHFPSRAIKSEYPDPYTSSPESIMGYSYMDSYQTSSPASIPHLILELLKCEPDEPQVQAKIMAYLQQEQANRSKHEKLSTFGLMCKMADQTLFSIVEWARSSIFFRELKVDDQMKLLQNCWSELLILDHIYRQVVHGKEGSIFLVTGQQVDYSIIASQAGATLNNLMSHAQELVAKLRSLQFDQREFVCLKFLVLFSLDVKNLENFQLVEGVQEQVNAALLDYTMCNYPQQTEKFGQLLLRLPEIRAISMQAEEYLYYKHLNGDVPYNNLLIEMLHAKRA
NCOA3 inh – SRC3 coactivator transcriptional activity inhibitors, primary screen, cell-based, luminescence | Nuclear receptor coactivator 3 (Homo sapiens), Q9Y6Q9 | HEK293 GAL4-SRC3 luciferase reporter | AID 588352, 2011 | actives 0.17% (n = 360,000) | inhibition, % at 3.6 µM;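 active = inhibition above a per-campaign cutoff, the mean of all compounds plus 3 SD, cut at about 60% in these data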;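 also: higher means less SRC3-driven luciferase light from the GAL4 reporter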
Of the large screens only hits and unclear results are named; the others gave an inactive call; ! = not confirmed by another sample. Sampled rows, rich in hits. Any-hit rate of the full collection: about 0.84%.

Cc1cccnc1NC(=O)C1CCN(S(=O)(=O)c2c(C)noc2/C=C/c2ccco2)CC1	none
CC1=[N+](C)c2c(ccc3cccnc23)C1(C)C	COUP-TFII inh 77
Cc1noc(C)c1S(=O)(=O)N1CCCc2nc(-c3ccc(F)cc3)ccc21	none (no result: SRC1 inh, LRH-1 inv ag, NCOA3 inh)
C[N+]1(CC2COC3(CCCCC3)O2)CCCC1 (centres undefined)	SRC2 inh 97
Cc1cc(O)cc(=O)n1-c1cccc(C(F)(F)F)c1	none (no result: SRC1 inh, LRH-1 inv ag, NCOA3 inh)
COc1cc(SC)ccc1C(=O)Nc1ccc(Br)cn1	none
O=C(Nc1cccc(C(F)(F)F)c1)OC1CCC12CCC(c1ccccc1)CC2 (centres undefined)	none (no result: SRC1 inh, LRH-1 inv ag, NCOA3 inh)
O=C(CN1CCC(Cc2ccccc2)CC1)NCCc1ccc(F)cc1	none
Cn1c(NC(=O)c2ccccc2)nc(Cc2ccccc2)c1Cc1ccccc1	none (no result: SRC1 inh, LRH-1 inv ag, NCOA3 inh)
CS(=O)(=O)N[C@@H]1C[C@@H]2O[C@@H](CO)CC[C@@H]2O[C@@H]1CCc1ccc(/C=C/c2ccccc2)cc1	none (no result: SRC1 inh, LRH-1 inv ag, NCOA3 inh)
Cc1ccnc(NC(=O)CSc2ccc3c(c2)OCCO3)c1	none
O=C(c1cc(COc2cccc3cccnc23)on1)N1CCC[C@H]1CO	none
COc1ncc(-c2ccc(N3C(c4ccsc4)=Cc4ccccc4C3CC(C)=O)cc2)cn1 (centres undefined)	none (no result: SRC1 inh, NCOA3 inh)
Cn1cc(C(=O)N/N=C/c2c(O)ccc3ccccc23)ccc1=O	NCOA3 inh 62
CC(O)c1nc2ccccc2n1C/C=C/c1ccccc1 (centres undefined)	none
Nc1ncn([C@@H]2O[C@H](CO)[C@@H](O)[C@H]2O)c(=O)n1	SRC1 inh 65, LRH-1 inv ag 75, NCOA3 inh 79
Cc1ccc(-n2c(C)cc(/C=C3\SC(=O)NC3=O)c2C)cc1	none
C(=N\Nc1nc2ccccc2[nH]1)/c1cccc2cccnc12	NCOA3 inh 62
Cc1nc(S(=O)(=O)N(C)c2ccccc2)c(C#N)c(C)c1Cl	SRC2 inh 54
Nc1nccc(-c2ccc(-n3cnc4ccccc43)cc2)n1	COUP-TFII inh 42
Cn1nnnc1N=N/C(=N/Nc1ccccc1)c1ccccc1	SRC1 inh 76, NCOA3 inh 81
COc1ccc(-n2c(SCc3cccc4ccccc34)nnc2-c2ccccc2)cc1	none (no result: SRC1 inh, LRH-1 inv ag, NCOA3 inh)
O=S(=O)(NCc1cn2ccsc2n1)c1cccs1	none
CN1OC[C@@H]2CN[C@H](c3ccc(-c4cc5ccccc5o4)cc3)C[C@@H]21	SRC1 inh 87, LRH-1 inv ag 91, NCOA3 inh 87 (no result: COUP-TFII inh, SRC2 inh)
Nn1c(SCC(=O)N2c3ccccc3Sc3ccc(Cl)cc32)nnc1-c1n[nH]c2c1CCC2	none (no result: SRC1 inh, LRH-1 inv ag, NCOA3 inh)
C=CC[n+]1c(-c2ccc(C)cc2)csc1Nc1c(C)n(C)n(-c2ccccc2)c1=O	none
Clc1ccc(-c2cccs2)nn1	none
C=CCn1cc(/C=C/c2cc[n+](C)cc2)c2ccccc21	COUP-TFII inh 49
COc1ccc(C(=O)NCC(=O)OCc2c(Cl)cccc2Cl)cc1OC	NCOA3 inh 66
O=C(N/N=C\c1c(O)ccc2ccccc12)c1cncc(Br)c1	NCOA3 inh 69
CCCCCCCCNc1ncnc2[nH]ncc12	COUP-TFII inh 38
CCCCCCN1Cc2ccccc2C1	none
COc1cccc(Cn2cc(COC(=O)NCCc3c[nH]c4ccccc34)nn2)c1	none (no result: SRC1 inh, LRH-1 inv ag, NCOA3 inh)
CCc1ccc(/C=C2\SC(=S)N(CCCC(=O)Nc3cc(C)on3)C2=O)cc1	SRC2 inh 77
COc1cccc(CNc2nc3cc(-c4cccc(OC)c4)sc3c(=O)n2C)c1	none
CCOc1ccc(C(=O)CSc2nnc(SCc3ccc(Cl)cc3)s2)cc1	none (no result: SRC1 inh, LRH-1 inv ag, NCOA3 inh)
Cc1cccc(NS(=O)(=O)c2ccc(NC(=O)CN(c3cc([N+](=O)[O-])ccc3C)S(C)(=O)=O)cc2)c1	SRC2 inh 54
Cc1cc(C)nc(SCc2ccc(C(=O)N/N=C/c3cccc(O)c3O)cc2)n1	NCOA3 inh 66
COC(=O)C1CN(Cc2ccc(OC)cc2)CCS(=O)(=O)N1Cc1ccc(F)cc1 (centres undefined)	none (no result: SRC1 inh, LRH-1 inv ag, NCOA3 inh)
COc1ccc(C(=O)NC2CC3CCCC(C2)N3CC(C)C)cc1 (centres undefined)	SRC2 inh 95
CSc1nc(N)nc2c1ncn2CC(=O)N1CCN(Cc2c(C)cc(C)cc2C)CC1	COUP-TFII inh 51
CC(C)CN(CC(C)C)C(=O)c1cn(C(C)c2ccccc2)nn1 (centres undefined)	none (no result: SRC1 inh, LRH-1 inv ag, NCOA3 inh)
O=C(N[C@H](C(=O)N1CCC[C@H]1C(=O)NCCc1ccccc1Cl)c1ccccc1)C1CCCC1	none (no result: SRC1 inh, LRH-1 inv ag, NCOA3 inh)
NC(=S)NN=Cc1nccc2c(N)cccc12	SRC1 inh 74, NCOA3 inh 62
Cc1nn(-c2ccccc2)c2sc(C(=O)NCCc3ccc(Cl)cc3)cc12	none (no result: SRC1 inh, LRH-1 inv ag, NCOA3 inh)
CCn1c(C)nc2cc(-c3nc4n(n3)Cc3ccccc3-4)ccc21	SRC1 inh 91, LRH-1 inv ag 95, NCOA3 inh 86 (no result: COUP-TFII inh, SRC2 inh)
COc1ccc(-c2cc(-c3nc4ccccn4c3NCc3ccccc3)ccc2OC)cc1	COUP-TFII inh 101, SRC2 inh 91, LRH-1 inv ag 91, NCOA3 inh 64
C=CCNc1nc2c(c(=O)n(C)c(=O)n2C)n1CCCCCC	COUP-TFII inh 61
CC(C)OC(=O)c1ccc(NCc2cc(O)ccc2O)cc1	SRC2 inh 60
C=C1C(=O)C23CCC4C(C)(C(=O)OC)CCCC4(C)C2CCC1(O)C3 (centres undefined)	COUP-TFII inh 78, SRC2 inh 68
Nc1ncc([N+](=O)[O-])c(N2CCCCCC2)n1	SRC1 inh 65
O=C(NN=Cc1c(O)ccc2ccccc12)c1ccncc1	LRH-1 inv ag 91, NCOA3 inh 75
C=CCn1c(COc2ccc(Cl)cc2)nnc1SCC(=O)c1ccccc1	none (no result: SRC1 inh, LRH-1 inv ag, NCOA3 inh)
Cc1ccc(S(=O)(=O)NCc2ccccn2)c(C)c1C	none
N#Cc1c(N)n(C2OC(CO)C(O)C2O)c2ncnc(N)c12 (centres undefined)	SRC1 inh 83, SRC2 inh 55, LRH-1 inv ag 95, NCOA3 inh 85
CC1=CC(C)(C)Nc2ccc(OC(=O)C(C)N3C(=O)c4ccccc4C3=O)cc21 (centres undefined)	SRC2 inh 63
CCOC(=O)Cn1cc(CN2C(C(=O)OC)CN(Cc3ccc(C)cc3)CCS2(=O)=O)nn1 (centres undefined)	none (no result: SRC1 inh, LRH-1 inv ag, NCOA3 inh)
CC(C)(C)c1ccc(-c2nnc(SCc3cccc4ccccc34)n2Cc2ccco2)cc1	none (no result: SRC1 inh, LRH-1 inv ag, NCOA3 inh)
O=C(N[C@H]1CCCc2c1cnn2-c1ccc(F)cc1F)c1ccccn1	none (no result: SRC1 inh, SRC2 inh, LRH-1 inv ag, NCOA3 inh)
S=c1[nH]nc(-c2n[nH]c3c2CCC3)n1N=Cc1ccc(Br)s1	none (no result: SRC1 inh, LRH-1 inv ag, NCOA3 inh)
OC1(c2cccc(C(F)(F)F)c2)CCN(c2ncnc3c2[nH]c2ccc(F)cc23)CC1	COUP-TFII inh 47
